From PubChem BioAssay (NCI) come the findings set out here.

Assay in all cases: NCI-60 one-dose screen, 48 h (100 = growth as untreated, 0 = no growth, -100 = all killed)
For assay [1], the system named is SK-MEL-2 melanoma. Particulars: 10 µM unless noted.
Assay [2] deals with EKVX NSCLC. Particulars: 10 µM unless noted.
Assay [3] relates to SN12C renal. The following applies: 10 µM unless noted.
Assay [4] deals with UO-31 renal. Particulars: 10 µM unless noted.
Assay [5] deals with TK-10 renal. The following applies: 10 µM unless noted.
The subject of assay [6] is ACHN renal. Particulars: 10 µM unless noted.
Assay [7] has as its system CAKI-1 renal. Particulars: 10 µM unless noted.
Assay [8] deals with A498 renal. The following applies: 10 µM unless noted.
For assay [9], the system named is CCRF-CEM leukemia. Particulars: 10 µM unless noted.
Assay [10] has as its system MOLT-4 leukemia. The following applies: 10 µM unless noted.
The test system of assay [11] is SR leukemia. The following applies: 10 µM unless noted.
The subject of assay [12] is RPMI-8226 leukemia. The following applies: 10 µM unless noted.
Assay [13] relates to OVCAR-8 ovarian. The following applies: 10 µM unless noted.
For assay [14], the system named is OVCAR-5 ovarian. The following applies: 10 µM unless noted.
The test system of assay [15] is OVCAR-4 ovarian. Particulars: 10 µM.
Assay [16] has as its system SK-OV-3 ovarian. Particulars: 10 µM unless noted.
For assay [17], the system named is IGROV1 ovarian. Particulars: 10 µM unless noted.
Assay [18] deals with OVCAR-3 ovarian. Particulars: 10 µM unless noted.
Assay [19] has as its system HS 578T breast. The following applies: 10 µM unless noted.
The subject of assay [20] is NCI/ADR-RES ovarian. The following applies: 10 µM unless noted.

Compounds without any hit were thinned out: in the full panel of roughly 83,000, 20% have a hit.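 Negative percent growth values reflect cell death: -40 means 40% of the cells present at the start died, and -100 means all died.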 Unmarked numbers belong to inactive results. Calls of active or inactive are those of the source. Rule for the calls: active = growth percent below 10; inactive = the rest.

For the compound `Cc1cccc(/C=C2\N=C(c3ccccc3)N(c3ccc(S(N)(=O)=O)cc3)C2=O)c1`, the growth in assay [1] is 102%; in [2], 92.1%; in assay [3], 91.8%; in assay [4], 99.9%; in assay [5], 98.5%; in assay [6], 86.5%. Moreover, the growth in assay [7] is 86.2%; in assay [8], 101%; in assay [9], 99.9%; in assay [10], 90.3%; in assay [11], 69.6%; in [12], 99.3%. Further, the growth in [13] is 73%; in assay [14], 99.1%; in assay [15], 77.1%; in [16], 98.8%; in assay [17] it was 96.2%; in [18], 102%. The growth is 76.1% in [19] and 88.7% in [20].

For `COc1cc2c(cc1OC(C)=O)C(=O)CCCC2`, the growth is 99.3% in [1]; 104% in [2]; 112% in [3]; 88.4% in [4]; 118% in assay [5]; 92.5% in assay [6]. The growth in [7] was 73.8%; in [8], 68.3%; in assay [9], 102%; in assay [10], 115%; in assay [11] it was 121%; in assay [12], 109%. Moreover, the growth in assay [13] was 98.3%; in assay [14], 103%; in [15], 95.1%; in [16], 117%; in [17], 78.8%; in [18], 114%. The growth is 84.3% in assay [19] and 97.7% in assay [20].

In the case of `Cn1cc(-c2noc(-c3cn(C)c4ncc(F)cc34)n2)c2ccccc21`, the growth is 93.8% in assay [1]; 34.3% in assay [2]; 33.6% in assay [3]; 61.7% in assay [4]; 38.9% in assay [5]; 66.3% in assay [6]. Besides, the growth was 47.1% in assay [7]; 62.9% in assay [8]; 78% in assay [9]; 77.4% in assay [10]; 69.1% in assay [11]; 78.2% in assay [12]. Moreover, the growth in [13] was 40%; in [14], 75.1%; in assay [15] it was -29.4% (active); in assay [16] it was 7.74% (active); in assay [17], 45%; in assay [18], 32.5%. Further, the growth in [19] was 30.9%; in assay [20], 58.2%.

Consider `CCn1cc(-c2ccnc(NCCNS(=O)(=O)c3cccc4ccccc34)c2)c(-c2cccc(O)c2)n1`, for which the growth is 111% in [1]; 96.9% in assay [2]; 96.7% in assay [3]; 90.3% in [4]; 114% in [5]; 100% in assay [6]. The growth in [7] was 102%; in assay [8], 91.5%; in assay [9] it was 95%; in [10], 93.1%; in assay [11], 74.9%; in assay [12], 74%. Also, the growth in assay [13] was 101%; in [14], 123%; in [15], 99.9%; in assay [16] it was 106%; in assay [17], 91.5%; in assay [18], 100%. The results for the growth in [19] and in assay [20] were 95.3% and 102%, respectively.

Take `CCC(C)[C@H](NC(=O)NC(=O)NC(=O)CI)C(=O)OC` (stereo not given in full): the growth in assay [1] is 86.1%; in assay [2], 102%; in assay [3] it was 89.3%; in [4] it was -21.3% (active); in assay [5], 91.8%; in assay [6] it was 57.3%. The growth was -59.6% (active) in assay [7]; 89.1% in assay [8]; -46.2% (active) in assay [9]; -16.7% (active) in assay [10]; -40.7% (active) in assay [11]; 61.9% in assay [12]. In addition, the growth in [13] is 88.1%; in assay [14] it was 94.3%; in assay [15], 63.6%; in assay [16], 88.4%; in assay [17] it was 80.7%; in assay [18], -39.5% (active). For the same compound, the growth in [19] is 84.9%; in assay [20], 98.4%.

`Nc1ccc2c(c1)Cc1cc(NC(=O)C(F)(F)F)ccc1-2`: the growth in [1] is 98.6%; in assay [2], 79.9%; in [3], 97.6%; in [4], 75.7%; in assay [5] it was 106%; in assay [6] it was 104%. The growth was 96.3% in assay [7]; 84.6% in [8]; 86.3% in assay [9]; 109% in assay [10]; 101% in assay [11]; 88.3% in assay [12]. For the same compound, the growth is 102% in assay [13]; 114% in assay [14]; 109% in assay [15]; 89.8% in [16]; 114% in assay [17]; 99.5% in [18]. Moreover, the growth in assay [19] is 119%; in assay [20] it was 104%.

Regarding `O=C(O)c1cn(C2CC2)c2cc(N3CCN(Cc4cc(Cl)ccc4O)CC3)c(F)cc2c1=O`, the growth is 88% in assay [1]; 65.1% in assay [2]; 65.3% in assay [3]; 40.7% in [4]; 81% in assay [5]; 44.3% in [6]. Further, the growth was 46.7% in assay [7]; 94% in assay [8]; 45.9% in [9]; 74.1% in assay [10]; 0.849% (active) in assay [11]; 41.8% in assay [12]. For the same compound, the growth in assay [13] was 58.2%; in [14], 89.4%; in assay [15], 72.3%; in assay [16], 71%; in assay [17], 44.8%; in assay [18], 81.2%. Also, the growth in assay [19] was 74.1%; in assay [20], 72.7%.

On to `CN(C)C(=S)Sc1ccc([N+](=O)[O-])cc1[N+](=O)[O-]`, for which the growth was 57.8% in [1]; 82.4% in assay [2]; 41.8% in assay [3]; 16.7% in [4]; 67.8% in assay [5]; -44.4% (active) in assay [6]. Also, the growth is 4.43% (active) in [7]; 80.5% in assay [8]; 4.55% (active) in assay [9]; 0.177% (active) in assay [10]; 7.64% (active) in [11]; 27.7% in assay [12]. For the same compound, the growth is 18.7% in assay [13]; 72.9% in assay [14]; 20.8% in [15]; 93.1% in assay [16]; 1.54% (active) in assay [17]; 1.07% (active) in assay [18]. Further, the growth in assay [19] was 97.5%; in assay [20], 40.8%.
